In PubChem BioAssay (Tox21):
Records with an inconclusive call do not appear. Some structures have more than one record in an assay (separate samples or runs), and their calls can disagree. Active and inactive are the calls of the source. Unless noted, calls come from the whole dose curve.

Legend:
[1] = qHTS assay to identify small molecule agonists of the farnesoid-X-receptor (FXR) signaling pathway - cell viability counter screen (AID 743218; active = well fitted curve in the direction sought with a large enough effect in the repeat runs; an effect the other way counts as inactive or inconclusive; note: nearly all actives have a fitted effect of over 45% in size)
Outline: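 Viability of FXR-bla HEK 293T cells is measured by ATP-based CellTiter-Glo luminescence following 16 h compound treatment at 37 C and a prior 2 h room-temperature beta-lactamase substrate step.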

[2] = qHTS assay to identify small molecule antagonists of the farnesoid-X-receptor (FXR) signaling pathway - cell viability counter screen (AID 743221; active = well fitted cell-killing curve with a large enough effect in the repeat runs, not every such curve was filed as active; note: nearly all actives have a fitted effect of over 50% in size)
Outline: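 Quantitative HTS of the Tox21 10K library run in parallel with the beta-lactamase reporter read. HEK 293T cells carrying a UAS-driven bla reporter got compound and 50 uM CDCA (final) for 16 h; ATP-based luminescence followed.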

[3] = molecular target: Vitamin D3 receptor (Homo sapiens) (UniProt P11473); assay: qHTS assay to identify small molecule agonists of the vitamin D receptor (VDR) signaling pathway (AID 743222)
Vitamin D3 receptor (Homo sapiens), sequence (P11473 whole entry, looked up): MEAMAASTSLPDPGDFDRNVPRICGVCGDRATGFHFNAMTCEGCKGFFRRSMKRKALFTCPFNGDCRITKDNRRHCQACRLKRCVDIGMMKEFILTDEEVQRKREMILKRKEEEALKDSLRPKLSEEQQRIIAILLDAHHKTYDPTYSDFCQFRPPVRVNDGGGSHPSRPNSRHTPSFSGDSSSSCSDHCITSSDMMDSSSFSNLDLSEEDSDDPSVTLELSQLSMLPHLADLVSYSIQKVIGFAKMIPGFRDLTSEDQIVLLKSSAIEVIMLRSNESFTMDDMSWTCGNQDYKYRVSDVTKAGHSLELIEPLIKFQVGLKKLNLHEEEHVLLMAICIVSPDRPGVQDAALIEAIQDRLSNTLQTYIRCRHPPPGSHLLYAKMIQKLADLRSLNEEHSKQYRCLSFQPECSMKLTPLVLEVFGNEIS
Outline: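 Fluorescence from cleaved LiveBLAzer B/G FRET substrate served as readout. VDR-bla cells had been treated 16 h at 37C with test compounds in DMSO, following a 4 h settling period, and substrate was loaded for 2 h at RT.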

[4] = molecular target: Vitamin D3 receptor (Homo sapiens) (UniProt P11473); assay: qHTS assay to identify small molecule antagonists of the vitamin D receptor (VDR) signaling pathway (AID 743223; active = well fitted inhibition curve with a large enough effect in the signal ratio in the repeat runs, not every such curve was filed as active; the % refers to the signal ratio)
Outline: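 Fluorescence from LiveBLAzer B/G FRET substrate, read after 2 h at room temperature, reflects beta-lactamase reporter activity in VDR-bla cells treated 16 h at 37C with compounds and agonist 1alpha,25-dihydroxyvitamin D3 (3 nM final).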

[5] = qHTS assay to identify small molecule agonists of the vitamin D receptor (VDR) signaling pathway - cell viability counter screen (AID 743224; active = well fitted curve in the direction sought with a large enough effect in the repeat runs; an effect the other way counts as inactive or inconclusive; note: series mostly up to about 63 µM; nearly all actives have a fitted effect of over 50% in size)
Outline: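 Compounds were pin-transferred onto VDR-bla cells plated 4 h earlier; following 16 h incubation at 37C, cell viability was quantified by CellTiter-Glo luminescence after 30 min at room temperature.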

[6] = qHTS assay to identify small molecule agonists of the NFkB signaling pathway (AID 1159509; active = well fitted curve in the direction sought with a large enough effect in the signal ratio in the repeat runs, not every such curve was filed as active; the % refers to the signal ratio; note: series mostly up to about 61 µM)
Outline: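 Agonist activity was read as beta-lactamase-driven FRET change (460 and 530 nm emission, 405 nm excitation) following 1.5 hr substrate loading at room temperature. Beforehand, ME-180 NFkB-bla reporter cells were treated with compounds for 5 hr at 37 C.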

[7] = qHTS assay to identify small molecule agonists of the NFkB signaling pathway - cell viability counter screen (AID 1159515); note: series mostly up to about 61 µM; nearly all actives have a fitted effect of over 55% in size
Outline: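 Parallel cytotoxicity counter screen in ME-180 cells carrying an NFkB-response-element beta-lactamase reporter, 2,000 cells/well. Compound exposure lasted 5 hr at 37 C, 5% CO2. Cell viability was quantified by CellTiter-Glo luminescence.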

[8] = qHTS assay to identify small molecule agonists of the endoplasmic reticulum stress response signaling pathway (AID 1159516; active = well fitted activation curve with a large enough effect in the signal ratio in the repeat runs, not every such curve was filed as active; the % refers to the signal ratio)
Outline: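 Using a HeLa line with an ESRE-driven beta-lactamase gene, agonist activity was measured by FRET substrate fluorescence (460 and 530 nm emission) after cells were treated with compounds for 5 hr at 37 C and 5% CO2.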

[9] = qHTS assay to identify small molecule agonists of the endoplasmic reticulum stress response signaling pathway - cell viability counter screen (AID 1159517);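 note: HeLa cells carrying an ER stress response element beta-lactamase reporter; series mostly up to about 61 µM; nearly all actives have a fitted effect of over 50% in size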
Outline: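 Cpd-treated ESRE-bla HeLa (5 hr, 37 C) → LiveBLAzer 2 hr RT → CellTiter-Glo 30 min RT → luminescence.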

[10] = qHTS assay to identify small molecule antagonists of the retinoid-related orphan receptor gamma (ROR-gamma) signaling pathway - cell viability counter screen (AID 1159520; active = well fitted curve in the direction sought with a large enough effect in the repeat runs; an effect the other way counts as inactive or inconclusive; note: nearly all actives have a fitted effect of over 50% in size)
Outline: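 Tet-on ROR gamma CHO cells (1,000/well) were plated 4 hr, given compounds in DMSO for 2 hr at 37 C, then induced with 1 uM final doxycycline for 16 hr. Viability was read as ATP by CellTiter-Glo luminescence after 30 min.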

[11] = molecular target: Nuclear receptor ROR-gamma (Homo sapiens) (UniProt P51449); assay: qHTS assay to identify small molecule antagonists of the retinoid-related orphan receptor gamma (ROR-gamma) signaling pathway (AID 1159521; active = well fitted curve in the direction sought with a large enough effect in the repeat runs; an effect the other way counts as inactive or inconclusive; note: nearly all actives have a fitted effect of over 50% in size; note: potency is the fitted concentration of half-maximal effect)
Outline: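 RORγ antagonism is scored from reduced reporter luminescence in Tet-on CHO cells. Induction used 1 uM final doxycycline hyclate for 16 h at 37 C, following a 2 h compound exposure.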

[12] = qHTS assay to identify small molecule agonists of the AP-1 signaling pathway - cell viability counter screen (AID 1159525); note: nearly all actives have a fitted effect of over 55% in size
Outline: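 Each titration point was normalised to DMSO and tetra n-octyl ammonium bromide controls. The read was Cell Titer Glo luminescence after 30 min at RT, following 5 h compound exposure of ME-180 AP-1-bla cells at 37 °C.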

[13] = qHTS assay to identify small molecule agonists of the AP-1 signaling pathway (AID 1159526)
[14] = molecular target: Retinoic acid receptor RXR-alpha (Homo sapiens) (UniProt P19793); assay: qHTS assay to identify small molecule agonists of the RXR signaling pathway (AID 1159527); note: nearly all actives have a fitted effect of over 35% in size
Retinoic acid receptor RXR-alpha (Homo sapiens), sequence (P19793 whole entry, looked up): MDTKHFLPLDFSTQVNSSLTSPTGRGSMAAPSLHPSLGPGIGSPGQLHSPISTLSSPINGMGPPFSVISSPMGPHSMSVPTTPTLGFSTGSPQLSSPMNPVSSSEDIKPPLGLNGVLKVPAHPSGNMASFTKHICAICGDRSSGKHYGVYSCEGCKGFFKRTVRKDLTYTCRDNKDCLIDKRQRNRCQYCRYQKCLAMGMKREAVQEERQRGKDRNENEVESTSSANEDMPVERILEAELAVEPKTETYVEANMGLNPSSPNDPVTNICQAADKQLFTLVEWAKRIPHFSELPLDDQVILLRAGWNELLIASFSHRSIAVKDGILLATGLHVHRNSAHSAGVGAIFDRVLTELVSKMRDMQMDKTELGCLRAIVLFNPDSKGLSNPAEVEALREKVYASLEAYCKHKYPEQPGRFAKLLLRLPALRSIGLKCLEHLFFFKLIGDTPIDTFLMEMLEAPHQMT
Outline: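 qHTS of the Tox21 10K library in GeneBLAzer RXR-alpha HEK 293T cells carrying a beta-lactamase reporter […]; 16 hr treatment, 9-cis retinoic acid as agonist control, FRET read-out.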

[15] = molecular target: Bile acid receptor (Homo sapiens) (UniProt Q96RI1); assay: qHTS assay to identify small molecule antagonists of the farnesoid-X-receptor (FXR) signaling pathway (AID 743217; active = well fitted inhibition curve with a large enough effect in the signal ratio in the repeat runs, not every such curve was filed as active; the % refers to the signal ratio)
Bile acid receptor (Homo sapiens), sequence (Q96RI1 whole entry, looked up): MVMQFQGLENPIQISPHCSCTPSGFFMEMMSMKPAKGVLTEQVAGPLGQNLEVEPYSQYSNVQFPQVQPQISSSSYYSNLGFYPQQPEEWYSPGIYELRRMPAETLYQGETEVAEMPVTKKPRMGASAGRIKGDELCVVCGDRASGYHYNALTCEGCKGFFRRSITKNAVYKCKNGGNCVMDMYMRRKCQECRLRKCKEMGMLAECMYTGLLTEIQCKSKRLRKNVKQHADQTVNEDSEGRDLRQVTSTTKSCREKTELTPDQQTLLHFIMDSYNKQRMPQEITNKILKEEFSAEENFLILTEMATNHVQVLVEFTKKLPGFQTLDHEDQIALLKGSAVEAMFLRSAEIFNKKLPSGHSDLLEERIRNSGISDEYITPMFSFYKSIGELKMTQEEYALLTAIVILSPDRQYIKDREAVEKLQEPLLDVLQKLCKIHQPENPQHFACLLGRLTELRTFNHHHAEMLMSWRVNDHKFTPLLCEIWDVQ
Outline: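 Screen of the Tox21 10K library in quantitative HTS format using FXR-UAS-bla HEK 293T reporter cells. Agonist chenodeoxycholic acid, 50 uM final, added with compounds; 16 h incubation at 37 °C; beta-lactamase FRET fluorescence measured.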

[16] = molecular target: Bile acid receptor (Homo sapiens) (UniProt Q96RI1); assay: qHTS assay to identify small molecule agonists of the farnesoid-X-receptor (FXR) signaling pathway (AID 743220; active = well fitted activation curve with a large enough effect in the signal ratio in the repeat runs, not every such curve was filed as active; the % refers to the signal ratio)
Outline: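 FXR-UAS-bla HEK 293T cells carrying a UAS-driven beta-lactamase reporter were plated for 5 h at 37C/5% CO2, then exposed to DMSO-dissolved Tox21 10K compounds for 16 h at 37C. A LiveBLAzer B/G FRET substrate was loaded for 2 h at room temperature before fluorescence reading.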

[17] = qHTS assay to identify small molecule antagonists of the vitamin D receptor (VDR) signaling pathway - cell viability counter screen (AID 743225; active = well fitted curve in the direction sought with a large enough effect in the repeat runs; an effect the other way counts as inactive or inconclusive; note: nearly all actives have a fitted effect of over 50% in size)
Outline: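 Cells (VDR-UAS-bla HEK 293T) are plated, rested 4 h at 37C, dosed with compound and 3 nM final 1-alpha,25-dihydroxy vitamin D3, and incubated 16 h. Viability is taken from CellTiter-Glo luminescence in the reporter wells.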

[18] = molecular target: Peroxisome proliferator-activated receptor delta (Homo sapiens) (UniProt Q03181); assay: qHTS assay to identify small molecule agonists of the peroxisome proliferator-activated receptor delta (PPARd) signaling pathway (AID 743212)
Peroxisome proliferator-activated receptor delta (Homo sapiens), sequence (Q03181 whole entry, looked up): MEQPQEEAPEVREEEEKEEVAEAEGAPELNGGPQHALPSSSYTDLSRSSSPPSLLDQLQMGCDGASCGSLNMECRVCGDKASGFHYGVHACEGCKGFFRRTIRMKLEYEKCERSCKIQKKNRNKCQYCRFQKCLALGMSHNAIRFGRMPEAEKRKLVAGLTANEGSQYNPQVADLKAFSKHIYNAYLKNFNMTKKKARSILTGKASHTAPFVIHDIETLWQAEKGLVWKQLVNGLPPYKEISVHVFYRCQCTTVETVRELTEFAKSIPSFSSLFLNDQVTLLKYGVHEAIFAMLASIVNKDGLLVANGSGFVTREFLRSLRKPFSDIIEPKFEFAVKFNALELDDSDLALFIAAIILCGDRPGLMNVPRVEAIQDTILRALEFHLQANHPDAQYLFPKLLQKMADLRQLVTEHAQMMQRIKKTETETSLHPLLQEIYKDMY
Outline: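 Cells expressing a UAS-driven beta-lactamase reporter (PPARd-bla HEK293H) were given test compounds after a 5 h settle and kept at 37 C. Reporter activity was then measured as FRET fluorescence using LiveBLAzer B/G substrate.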

[19] = qHTS assay to identify small molecule antagonists of the peroxisome proliferator-activated receptor delta (PPARd) signaling pathway - cell viability counter screen (AID 743213; active = well fitted curve in the direction sought with a large enough effect in the repeat runs; an effect the other way counts as inactive or inconclusive; note: nearly all actives have a fitted effect of over 50% in size)
Outline: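 HEK293H cells with the PPARd UAS-bla reporter, co-treated 17 h at 37 C with compounds and L165041 (300 nM final), were lysed with CellTiter-Glo. Luminescence indicated viable cell content.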

[20] = molecular target: Peroxisome proliferator-activated receptor delta (Homo sapiens) (UniProt Q03181); assay: qHTS assay to identify small molecule antagonists of the peroxisome proliferator-activated receptor delta (PPARd) signaling pathway (AID 743215; active = well fitted inhibition curve with a large enough effect in the signal ratio in the repeat runs, not every such curve was filed as active; the % refers to the signal ratio;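 note: cells stimulated with agonist L165041 at 300 nM final during compound exposure; series mostly up to about 62 µM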)
Outline: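 Plated HEK293H PPARd-bla cells rested 5 h at 37 C and 5% CO2. Compound, then agonist L165041 at 300 nM final, was added; 17 h at 37 C followed. Substrate loading, 2 h room temperature, fluorescence measured.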

Measured: Potency

O=[N+]([O-])c1cccc(CCl)c1
not listed: [15] | [16] | [17] | [18] | [19] | [20]
inactive: all other assays above

C=CCN1CC[C@]23CCCC[C@H]2[C@H]1Cc1ccc(O)cc13
not listed: [18] | [19] | [20]
inactive: all other assays above

C=CC1(C)OC(=O)N(c2cc(Cl)cc(Cl)c2)C1=O (stereo not drawn)
43 µM (active) and inactive: [11]
not listed: [14]
inactive: all other assays above

NCC1(CC(=O)O)CCCCC1
not listed: [4] | [6] | [15] | [16] | [17] | [20]
inactive: all other assays above

C[C@]12C=CC(=O)C=C1CC[C@@H]1[C@@H]2CC[C@@]2(C)[C@H]1CC[C@]2(C)O
not listed: [3] | [6] | [15] | [16] | [17] | [18] | [19] | [20]
inactive: all other assays above

CCOC(=O)C(Cl)Cc1cc(-n2nc(C)n(C(F)F)c2=O)c(F)cc1Cl (stereo not drawn)
not listed: [1] | [6] | [15] | [17]
inactive: all other assays above

CCC1(c2ccccc2)C(=O)N(COC)C(=O)N(COC)C1=O
not listed: [6] | [15] | [16] | [17]
inactive: all other assays above

CCC1(c2ccccc2)CCC(=O)NC1=O (stereo not drawn)
not listed: [6] | [15] | [16] | [18] | [19]
inactive: all other assays above

NC(=O)CS(=O)C(c1ccccc1)c1ccccc1 (stereo not drawn)
not listed: [3] | [4] | [6] | [15] | [16] | [18] | [19] | [20]
inactive: all other assays above

O=C(NC(O)C(Cl)(Cl)Cl)NC(O)C(Cl)(Cl)Cl (stereo not drawn)
not listed: [6] | [15] | [16] | [18] | [20]
inactive: all other assays above

C=CC(=O)OCCN(C)C
not listed: [4] | [6] | [15] | [16]
inactive: all other assays above

CC(=O)CN(CC(C)=O)N=O
not listed: [3] | [4] | [6] | [15] | [16] | [19]
inactive: all other assays above

CC(C)c1ccc(O)cc1
not listed: [6] | [15] | [16] | [17] | [20]
inactive: all other assays above

CN(C)C(=O)Oc1cc(OC(=O)N(C)C)cc(C(O)CNC(C)(C)C)c1 (stereo not drawn)
not listed: [6] | [19]
inactive: all other assays above

[P]#[In]
not listed: [4] | [6] | [15] | [16] | [18]
inactive: all other assays above

Nc1c(Cl)c(F)nc(OCC(=O)O)c1Cl
not listed: [1] | [6] | [15] | [16] | [17] | [18] | [20]
inactive: all other assays above

CCc1cc(OC)c(C[C@H](C)N)cc1OC
not listed: [2] | [6] | [17]
inactive: all other assays above

CC1=C2[C@H]3OC(=O)[C@@H](C)[C@@H]3CC[C@@]2(C)C=CC1=O
not listed: [3] | [4] | [6] | [17] | [18]
inactive: all other assays above
